According to the OligoGym collection:

These sequences were tested against ANKRD22 (assay: pooled miR-30 sensor sort-seq; sequence = guide strand). Details: shRNA.
Also: reference of the scale not given here.

Sequence | sensor-assay potency score (higher = more potent)
TTATTGTGGGGTCTGCACGGGC | -0.753
TAGCATTCGTACAAGAGCCTCA | 0.13
TAGCATTAACTTCGACGCCAGC | -1.11
TACAAGAGCCTCATTCTGCTTT | -0.0713
TTTTGAGGTTGACATTAGCATT | -1.7
TTGTCTTTGATACCATGAGGAA | -1.48
TTTCTTCACAGCATAATGCAAG | -0.597

What follows are sequences tested against ANKRD23 in the same assay as above. Details: shRNA.

Sequence | sensor-assay potency score (higher = more potent)
TTTTCCACATAGTAACAACAGC | -1.09
AAATCTTTCAAGTTTCTTCTTC | 0.216
TCTTTCTCCACTTACCAACTGC | -0.293
TTATCCAGATTAAATCTGGTAC | -0.803
TCTTTGAACCAAGTTTTCCAAG | -1.3
TTCTCCACTTACCAACTGCTGA | -0.872
TGTCTCAGTCGCTTTTTCCGTC | -0.0673
TAGAGCAGCAGTAGCTTCATGG | -0.653
TTCCAATTTCAGCTTCTCCCGG | -0.86
TAATTTGAAACGTACAGACGGT | 0.00484
TTAAGATTCACTTTCTGGCGTT | -0.127
TTCATGGCTTTGTAGCTGCCGT | -0.986

These sequences were tested against ANKRD40 in the same assay as above. Details: shRNA.

Sequence | sensor-assay potency score (higher = more potent)
ATTATTTTCACTTATCATCAGA | -0.625
TTTTGTGGTAAGAATTTCTTTG | -0.767
TTGGAGTCGAGCAACATCCTTG | -0.239
TAACTTTCTGATCTTCTCCACT | -1.02
TAACAGGTAAGAGACCACCTGA | -0.364
TTCCTTAACAGAGTATTGGGTA | 0.698
TTGATCTGGATTAACACCCAGC | -0.194
TTCACTTATCATCAGAACCAGT | -0.41
TATCATCAGAACCAGTTCCAGC | -0.968
TTGTCCTTCCTTAACAGAGTAT | -0.746
TGATCTTCTCCACTTGATCTGG | -0.74
TCGAGCAACATCCTTGTCCTTC | -0.697

The sequences below were run against ANKRD53 in the same assay as above. Details: shRNA.

Sequence | sensor-assay potency score (higher = more potent)
TTCATCGAATGTGTCACGCAGG | -0.608
TAGTAGAGAAATGTCCTGCCAT | -0.32
TTGCTAACATTCCACATTGTGG | -1.32
TGATAGTAGAGAAATGTCCTGC | 0.127
TTTCTGAGTGCCAGCTTCCGGA | -1.18
TTCATTTTCGTCATCTCACGGG | 0.469
TTGCTTGGTATTGGAGACCAGA | -0.812
TTGGACTCCGCGTCAGTCCAGG | -1.11
